From the supplement of paper PMC11732987, “Enantioselective OTUD7B fragment discovery through chemoproteomics screening and high-throughput optimisation” (Communications Chemistry, 2025)

Assays:
Assay in all cases: log2 ratio of Biotin-Ahx-Ub-VS probe labelling (fragment/DMSO); higher = less target engagement (more negative = stronger competition), active = hit call of the paper (q ≤ 0.05, log2 ratio ≤ -1)
Conditions in all cases: compound concentration: 200 uM; treatment time: 3 h
[1] = target: T1, USP19 (UniProt O94966)
T1 sequence (whole entry): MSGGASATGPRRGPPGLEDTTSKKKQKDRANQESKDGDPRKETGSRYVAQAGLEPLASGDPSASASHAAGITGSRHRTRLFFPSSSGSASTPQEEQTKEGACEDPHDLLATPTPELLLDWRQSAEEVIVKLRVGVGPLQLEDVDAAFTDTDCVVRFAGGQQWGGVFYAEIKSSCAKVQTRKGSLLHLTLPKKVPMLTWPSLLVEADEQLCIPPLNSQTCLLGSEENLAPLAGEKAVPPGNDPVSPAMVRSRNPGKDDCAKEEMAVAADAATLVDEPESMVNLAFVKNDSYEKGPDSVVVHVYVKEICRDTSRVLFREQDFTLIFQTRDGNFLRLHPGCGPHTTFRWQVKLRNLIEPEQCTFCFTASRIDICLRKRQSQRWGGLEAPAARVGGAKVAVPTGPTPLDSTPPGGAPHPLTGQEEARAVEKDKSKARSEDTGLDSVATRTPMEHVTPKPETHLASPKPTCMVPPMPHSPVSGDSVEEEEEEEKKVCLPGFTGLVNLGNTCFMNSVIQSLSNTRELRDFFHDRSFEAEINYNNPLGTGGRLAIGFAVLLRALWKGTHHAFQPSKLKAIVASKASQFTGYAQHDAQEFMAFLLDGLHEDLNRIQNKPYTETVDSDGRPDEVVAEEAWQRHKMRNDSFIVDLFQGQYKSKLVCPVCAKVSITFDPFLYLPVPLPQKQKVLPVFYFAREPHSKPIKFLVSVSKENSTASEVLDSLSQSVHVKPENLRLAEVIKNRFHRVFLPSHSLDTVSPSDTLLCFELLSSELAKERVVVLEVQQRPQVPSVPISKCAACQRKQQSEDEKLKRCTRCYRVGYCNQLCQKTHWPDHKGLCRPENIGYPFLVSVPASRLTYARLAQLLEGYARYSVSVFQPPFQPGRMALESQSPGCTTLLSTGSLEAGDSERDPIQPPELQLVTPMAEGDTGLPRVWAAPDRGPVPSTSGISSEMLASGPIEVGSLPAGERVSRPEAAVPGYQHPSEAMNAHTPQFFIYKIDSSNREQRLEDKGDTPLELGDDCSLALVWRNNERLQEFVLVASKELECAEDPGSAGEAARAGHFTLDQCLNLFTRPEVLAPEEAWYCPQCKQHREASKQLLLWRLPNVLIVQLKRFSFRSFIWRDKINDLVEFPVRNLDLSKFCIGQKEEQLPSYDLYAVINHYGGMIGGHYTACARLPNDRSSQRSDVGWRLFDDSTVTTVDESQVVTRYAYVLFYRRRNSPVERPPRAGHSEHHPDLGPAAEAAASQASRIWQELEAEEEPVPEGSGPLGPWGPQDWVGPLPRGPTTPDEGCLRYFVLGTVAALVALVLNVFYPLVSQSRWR
Procedure, shortened: (§1)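 Labelling with Biotin-Ahx-Ub-VS (0.5 µM final, 1 h) followed a 3 h triplicate treatment of HEK293T lysate (495 µg per sample, Tris/CHAPS/IGEPAL buffer with protease inhibitors) with fragment at 200 µM or vehicle. Labelled DUBs were NeutrAvidin-enriched, digested with LysC and trypsin, and run by diaPASEF LC-MS/MS. The values, average log2 fragment/vehicle ratios by unpaired t-test, come from global-median-normalised Spectronaut label-free quantities. Proteins with ≥2 unique peptides were used.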

[2] = target: T2, USP22 (UniProt Q9UPT9)
T2 sequence (whole entry): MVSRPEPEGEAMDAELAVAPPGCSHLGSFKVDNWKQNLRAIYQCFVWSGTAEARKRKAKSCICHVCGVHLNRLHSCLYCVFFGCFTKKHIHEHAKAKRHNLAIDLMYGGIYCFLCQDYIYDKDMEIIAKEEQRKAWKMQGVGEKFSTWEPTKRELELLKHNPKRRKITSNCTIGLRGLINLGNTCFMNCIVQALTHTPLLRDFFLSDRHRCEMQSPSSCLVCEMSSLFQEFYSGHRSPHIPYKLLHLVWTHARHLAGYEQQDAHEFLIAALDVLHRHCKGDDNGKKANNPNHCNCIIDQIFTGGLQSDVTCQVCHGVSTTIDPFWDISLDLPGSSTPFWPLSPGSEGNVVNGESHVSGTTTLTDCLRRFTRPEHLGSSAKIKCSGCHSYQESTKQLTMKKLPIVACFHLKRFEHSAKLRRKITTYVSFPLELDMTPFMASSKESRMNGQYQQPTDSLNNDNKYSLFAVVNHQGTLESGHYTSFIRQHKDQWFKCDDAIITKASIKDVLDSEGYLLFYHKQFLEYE
Procedure, shortened: as §1

[3] = target: USP24 (UniProt Q9UPU5)
Chain of USP24 (Q9UPU5 whole entry): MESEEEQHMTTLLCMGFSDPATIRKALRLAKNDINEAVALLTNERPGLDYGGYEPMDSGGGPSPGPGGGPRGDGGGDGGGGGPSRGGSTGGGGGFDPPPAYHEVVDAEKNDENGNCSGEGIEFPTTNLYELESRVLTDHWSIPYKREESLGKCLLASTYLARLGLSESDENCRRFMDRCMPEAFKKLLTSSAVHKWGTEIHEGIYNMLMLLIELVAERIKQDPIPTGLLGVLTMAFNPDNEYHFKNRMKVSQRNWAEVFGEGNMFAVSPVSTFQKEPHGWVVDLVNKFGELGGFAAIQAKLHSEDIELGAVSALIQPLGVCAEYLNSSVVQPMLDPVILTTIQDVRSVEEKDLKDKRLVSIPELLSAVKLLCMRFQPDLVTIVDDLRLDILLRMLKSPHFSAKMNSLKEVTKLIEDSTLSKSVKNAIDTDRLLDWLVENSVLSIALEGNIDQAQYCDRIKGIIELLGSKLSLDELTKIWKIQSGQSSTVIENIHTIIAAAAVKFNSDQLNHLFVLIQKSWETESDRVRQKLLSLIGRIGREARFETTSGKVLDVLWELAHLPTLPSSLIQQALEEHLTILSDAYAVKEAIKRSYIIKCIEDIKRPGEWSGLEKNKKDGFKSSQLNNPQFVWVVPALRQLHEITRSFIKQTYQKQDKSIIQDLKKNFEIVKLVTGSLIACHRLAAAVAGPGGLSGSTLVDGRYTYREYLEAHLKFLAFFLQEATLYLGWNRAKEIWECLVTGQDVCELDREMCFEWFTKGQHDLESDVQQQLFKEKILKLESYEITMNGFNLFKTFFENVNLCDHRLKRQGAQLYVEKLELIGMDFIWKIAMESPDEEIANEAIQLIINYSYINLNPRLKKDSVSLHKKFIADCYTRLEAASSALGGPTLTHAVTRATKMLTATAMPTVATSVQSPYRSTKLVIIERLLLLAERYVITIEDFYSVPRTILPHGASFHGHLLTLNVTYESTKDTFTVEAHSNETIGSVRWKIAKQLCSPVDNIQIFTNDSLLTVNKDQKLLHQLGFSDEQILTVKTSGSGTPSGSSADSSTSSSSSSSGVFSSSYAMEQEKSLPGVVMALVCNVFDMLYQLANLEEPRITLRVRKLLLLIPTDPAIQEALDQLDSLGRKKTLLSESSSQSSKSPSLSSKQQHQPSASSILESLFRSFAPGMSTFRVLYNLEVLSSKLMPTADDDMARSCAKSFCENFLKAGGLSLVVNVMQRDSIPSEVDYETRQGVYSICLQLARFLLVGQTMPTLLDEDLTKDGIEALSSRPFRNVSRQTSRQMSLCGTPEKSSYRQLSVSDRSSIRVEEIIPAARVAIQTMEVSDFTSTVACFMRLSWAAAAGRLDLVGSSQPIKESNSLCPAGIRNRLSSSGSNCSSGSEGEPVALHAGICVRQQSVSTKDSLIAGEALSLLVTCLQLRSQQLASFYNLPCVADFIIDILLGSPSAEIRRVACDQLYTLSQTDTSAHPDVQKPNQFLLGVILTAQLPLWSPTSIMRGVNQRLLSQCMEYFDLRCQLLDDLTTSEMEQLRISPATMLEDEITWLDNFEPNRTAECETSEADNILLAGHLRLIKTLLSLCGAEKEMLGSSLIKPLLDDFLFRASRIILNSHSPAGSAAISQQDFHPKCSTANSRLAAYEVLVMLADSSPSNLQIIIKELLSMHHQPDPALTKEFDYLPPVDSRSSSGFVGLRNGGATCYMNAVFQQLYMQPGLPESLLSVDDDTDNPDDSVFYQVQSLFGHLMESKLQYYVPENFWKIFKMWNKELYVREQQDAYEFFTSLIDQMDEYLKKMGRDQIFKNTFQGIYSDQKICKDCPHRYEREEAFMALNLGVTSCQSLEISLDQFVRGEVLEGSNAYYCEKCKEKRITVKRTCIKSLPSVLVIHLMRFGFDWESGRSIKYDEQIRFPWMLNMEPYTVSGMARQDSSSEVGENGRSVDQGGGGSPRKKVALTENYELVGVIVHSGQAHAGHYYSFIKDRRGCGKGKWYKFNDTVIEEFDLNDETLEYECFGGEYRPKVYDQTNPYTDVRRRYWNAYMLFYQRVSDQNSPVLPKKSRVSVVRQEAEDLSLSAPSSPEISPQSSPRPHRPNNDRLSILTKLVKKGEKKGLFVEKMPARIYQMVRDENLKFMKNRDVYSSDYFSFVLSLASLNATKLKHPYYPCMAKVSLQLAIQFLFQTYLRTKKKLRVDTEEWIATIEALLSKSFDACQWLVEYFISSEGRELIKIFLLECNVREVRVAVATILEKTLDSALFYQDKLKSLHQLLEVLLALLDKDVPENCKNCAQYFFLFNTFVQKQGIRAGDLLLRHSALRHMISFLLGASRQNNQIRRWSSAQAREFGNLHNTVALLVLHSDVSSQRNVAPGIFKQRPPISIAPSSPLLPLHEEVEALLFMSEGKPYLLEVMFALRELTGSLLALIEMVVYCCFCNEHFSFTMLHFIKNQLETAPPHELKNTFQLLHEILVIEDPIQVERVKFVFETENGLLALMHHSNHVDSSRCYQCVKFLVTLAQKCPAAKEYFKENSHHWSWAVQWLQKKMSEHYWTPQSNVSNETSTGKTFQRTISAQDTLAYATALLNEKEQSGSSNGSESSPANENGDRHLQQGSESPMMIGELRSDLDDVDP
Procedure, shortened: as §1

[4] = target: T3, USP25 (UniProt Q9UHP3)
T3 sequence (whole entry): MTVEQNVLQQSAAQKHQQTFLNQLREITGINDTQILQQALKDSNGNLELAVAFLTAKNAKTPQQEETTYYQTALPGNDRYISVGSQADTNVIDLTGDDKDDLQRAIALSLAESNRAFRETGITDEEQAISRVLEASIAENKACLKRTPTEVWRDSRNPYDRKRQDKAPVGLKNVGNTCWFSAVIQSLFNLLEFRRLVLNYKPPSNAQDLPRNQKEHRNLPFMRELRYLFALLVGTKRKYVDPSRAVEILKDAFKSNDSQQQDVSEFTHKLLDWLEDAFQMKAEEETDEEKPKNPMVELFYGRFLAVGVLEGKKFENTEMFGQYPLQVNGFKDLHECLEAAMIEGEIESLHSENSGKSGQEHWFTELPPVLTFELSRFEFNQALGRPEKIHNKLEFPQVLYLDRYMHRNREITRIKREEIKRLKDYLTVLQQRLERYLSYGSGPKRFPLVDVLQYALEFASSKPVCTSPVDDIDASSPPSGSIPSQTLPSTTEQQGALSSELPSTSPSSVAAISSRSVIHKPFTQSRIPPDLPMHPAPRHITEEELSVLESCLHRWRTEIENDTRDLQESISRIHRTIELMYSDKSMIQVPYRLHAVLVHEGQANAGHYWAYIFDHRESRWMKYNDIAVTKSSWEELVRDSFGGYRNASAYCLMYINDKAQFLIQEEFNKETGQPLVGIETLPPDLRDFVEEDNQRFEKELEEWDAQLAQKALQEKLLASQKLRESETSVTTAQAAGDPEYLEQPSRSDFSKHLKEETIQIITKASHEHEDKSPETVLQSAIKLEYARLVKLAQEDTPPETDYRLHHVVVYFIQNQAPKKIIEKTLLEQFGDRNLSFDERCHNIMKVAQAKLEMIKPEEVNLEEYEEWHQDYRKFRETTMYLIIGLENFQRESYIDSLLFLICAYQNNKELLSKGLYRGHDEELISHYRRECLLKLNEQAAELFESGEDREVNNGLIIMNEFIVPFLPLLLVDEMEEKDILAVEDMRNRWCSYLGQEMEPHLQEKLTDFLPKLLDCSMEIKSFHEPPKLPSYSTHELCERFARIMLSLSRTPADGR
Procedure, shortened: as §1

[5] = target: T4, USP28 (UniProt Q96RU2)
T4 sequence (whole entry): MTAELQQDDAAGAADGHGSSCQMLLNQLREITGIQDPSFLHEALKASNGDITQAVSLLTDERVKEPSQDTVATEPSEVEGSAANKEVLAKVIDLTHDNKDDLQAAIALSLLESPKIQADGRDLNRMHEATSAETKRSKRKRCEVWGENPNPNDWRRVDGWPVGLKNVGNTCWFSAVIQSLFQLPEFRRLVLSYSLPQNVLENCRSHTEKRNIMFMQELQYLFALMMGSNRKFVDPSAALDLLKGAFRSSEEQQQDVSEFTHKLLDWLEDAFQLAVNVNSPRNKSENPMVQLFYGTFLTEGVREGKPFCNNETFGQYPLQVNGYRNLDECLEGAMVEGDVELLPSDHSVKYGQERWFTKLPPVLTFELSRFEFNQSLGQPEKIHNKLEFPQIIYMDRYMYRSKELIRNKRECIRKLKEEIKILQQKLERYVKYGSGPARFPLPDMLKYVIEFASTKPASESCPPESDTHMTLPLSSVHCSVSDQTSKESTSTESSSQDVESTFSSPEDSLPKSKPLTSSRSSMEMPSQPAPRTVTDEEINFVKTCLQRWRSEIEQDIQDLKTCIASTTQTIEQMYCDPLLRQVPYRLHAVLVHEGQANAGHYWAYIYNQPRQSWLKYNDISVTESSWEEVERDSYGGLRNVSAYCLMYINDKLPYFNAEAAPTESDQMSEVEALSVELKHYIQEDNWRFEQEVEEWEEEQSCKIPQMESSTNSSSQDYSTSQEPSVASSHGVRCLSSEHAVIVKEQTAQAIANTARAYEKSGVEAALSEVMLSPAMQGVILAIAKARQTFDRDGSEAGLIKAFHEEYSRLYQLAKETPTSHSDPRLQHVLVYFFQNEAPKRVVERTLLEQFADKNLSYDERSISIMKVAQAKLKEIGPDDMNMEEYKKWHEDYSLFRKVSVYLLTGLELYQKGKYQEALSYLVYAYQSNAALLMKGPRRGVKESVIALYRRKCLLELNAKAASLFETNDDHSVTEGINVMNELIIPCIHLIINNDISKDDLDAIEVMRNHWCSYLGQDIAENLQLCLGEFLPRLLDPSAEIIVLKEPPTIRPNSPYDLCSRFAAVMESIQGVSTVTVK
Procedure, shortened: as §1

Measured: log2 ratio of Biotin-Ahx-Ub-VS probe labelling

O=C(CCl)N1CCOCCC1c1ccccc1 (stereo not given)
inactive: [1] -0.132 | [2] 0.147 | [3] -0.633 | [4] 0.0233 | [5] -0.12
